Key:
Conditions in all cases: concentration: 10 µM; 24 h
HCC1569 [1] = assay: cell number relative to DMSO (% of DMSO); higher = more cells (less growth inhibition / toxicity)
Method in brief: (§1)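 After 24 h at 37 °C with compounds at 10 µM, in triplicate, HCC1569 and TDF cells were fixed with 3.7% formaldehyde. Immunostaining used a rabbit anti-H1.0 antibody and an AlexaFluor 647 secondary, with DAPI, and six fields per well were imaged at ×10. H1.0 nuclear intensity or cell number is presented as percent of the plate control, from the median of replicates, with HCC1569 values smoothed for positional effects.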

TDF [2] = assay: as above
Method in brief: as §1

TDF [3] = assay: H1.0 immunofluorescence intensity relative to DMSO (% of DMSO); higher = stronger H1.0 induction, active = 120 or more
Method in brief: as §1

HCC1569 [4] = assay: H1.0 immunofluorescence intensity relative to DMSO (% of DMSO); higher = stronger H1.0 induction, active = 140 or more
Method in brief: as §1
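Throughout, for H1.0 immunofluorescence intensity relative to DMSO: TDF is a line of transformed human dermal fibroblasts of mesenchymal origin.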
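Throughout, for cell number relative to DMSO: TDF denotes transformed human dermal fibroblasts of mesenchymal origin.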

CCCCCC(CC(=O)NO)C(=O)NC(C(=O)N1CCCC1CO)C(C)C (stereo unspecified) [Actinonin]
cell number (HCC1569 [1]): 101
cell number (TDF [2]): 89
H1.0 immunofluorescence intensity (TDF [3]): 108 (inactive)
H1.0 immunofluorescence intensity (HCC1569 [4]): 111 (inactive)

c1ccc(-c2ccccn2)nc1 [2,2'-Bipyridyl]
cell number (HCC1569 [1]): 107
cell number (TDF [2]): 95
H1.0 immunofluorescence intensity (TDF [3]): 104 (inactive)
H1.0 immunofluorescence intensity (HCC1569 [4]): 102 (inactive)

Nc1ccn(C2OC(CO)C(O)C2O)c(=O)n1 (stereo unspecified) [Cytarabine]
cell number (HCC1569 [1]): 79.6
cell number (TDF [2]): 51.3
H1.0 immunofluorescence intensity (TDF [3]): 105 (inactive)
H1.0 immunofluorescence intensity (HCC1569 [4]): 102 (inactive)

CCCCCC=CCC=CCCCCCCCC(=O)O [9(E),12(E)-Octadecadienoic acid]
cell number (HCC1569 [1]): 96.5
cell number (TDF [2]): 107
H1.0 immunofluorescence intensity (TDF [3]): 100 (inactive)
H1.0 immunofluorescence intensity (HCC1569 [4]): 108 (inactive)

CC1=CCC2(C)CCC(O)(C(C)C)C2C(OC(=O)c2ccc(O)cc2)C1 (stereo unspecified) [Ferutinin]
cell number (HCC1569 [1]): 102
cell number (TDF [2]): 102
H1.0 immunofluorescence intensity (TDF [3]): 97.8 (inactive)
H1.0 immunofluorescence intensity (HCC1569 [4]): 107 (inactive)

CCCn1c(=O)c2[nH]c(-c3ccc(S(=O)(=O)O)cc3)nc2n(CCC)c1=O [1,3-Dipropyl-8-p-sulfophenylxanthine]
cell number (HCC1569 [1]): 104
cell number (TDF [2]): 106
H1.0 immunofluorescence intensity (TDF [3]): 90.4 (inactive)
H1.0 immunofluorescence intensity (HCC1569 [4]): 92.6 (inactive)

CCCCCC#CCC(O)C=CC=CC=CC(O)CCCC(=O)O (stereo unspecified) [14,15-Dehydroleukotriene B4]
cell number (HCC1569 [1]): 101
cell number (TDF [2]): 96.7
H1.0 immunofluorescence intensity (TDF [3]): 105 (inactive)
H1.0 immunofluorescence intensity (HCC1569 [4]): 101 (inactive)

O=NN(CCCl)C(=O)NCCCl [Carmustine]
cell number (HCC1569 [1]): 99
cell number (TDF [2]): 93.9
H1.0 immunofluorescence intensity (TDF [3]): 95.4 (inactive)
H1.0 immunofluorescence intensity (HCC1569 [4]): 89.6 (inactive)

CC1=C2C(=COC(C)C2C)C(=O)C(C(=O)O)=C1O (stereo unspecified) [Citrinin]
cell number (HCC1569 [1]): 104
cell number (TDF [2]): 102
H1.0 immunofluorescence intensity (TDF [3]): 101 (inactive)
H1.0 immunofluorescence intensity (HCC1569 [4]): 97.8 (inactive)

Source: the supplement of paper PMC7156485
